# Data from the supplement of paper PMC3342239.
# Where a name gives a salt, the structure may show the parent alone.
# System: Saccharomyces cerevisiae
# Test: fraction of cells in G1 phase (DNA content, flow cytometry); higher = more cells with unreplicated DNA (G1 delay)
# Details: temperature: 30 C; YPD; JTY2953 pdr5 snq2 (sensitized); drug added to: cultures diluted from stationary phase; 6-7 h
# Summary of the method: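 Yeast (S. cerevisiae) in YPD at 30°C was treated with library drugs, and cells were then fixed in ethanol, stained with SYTOX Green and counted by flow cytometry over 10,000 events. Sensitized JTY2953 diluted 1∶200 from an overnight culture got a final 20 µg/ml and was fixed 6–7 h later; other runs dosed dividing JTY2953 (fixed at 6 h) or BY4741 (fixed at 4.33 h). G1 fraction means the Dean-Jett-Fox G1 peak area relative to the G1 and G2/M areas together.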
row,SMILES,fraction of cells in G1 phase
1,CNC1(C)C2CCC(C2)C1(C)C (stereo not given) [Mecamylamine HCl] (119.548 µM),0.486
2,CCCc1nc(C)c2c(=O)nc(-c3cc(S(=O)(=O)N4CCN(CC)CC4)ccc3OCC)[nH]n12 [Vardenafil] (40.9322 µM),0.511
3,Cc1oncc1C(=O)Nc1ccc(C(F)(F)F)cc1 [Leflunomide] (74.0157 µM),0.555
4,COc1ccnc(C[S+]([O-])c2nc3cc(OC(F)F)ccc3[nH]2)c1OC (stereo not given) [Pantoprazole] (52.168 µM),0.484
5,C[C@]12CC[C@@H]3c4ccc(O)cc4CC[C@H]3[C@@H]1CC[C@@H]2O [Estradiol] (73.4239 µM),0.58
6,C[C@H](N[C@@H](CCc1ccccc1)C(=O)O)C(=O)N1CCC[C@H]1C(=O)O [Enalaprilat] (57.4049 µM),0.491
7,C#C[C@]1(O)CC[C@H]2[C@@H]3[C@H](C)CC4=C(CCC(=O)C4)[C@H]3CC[C@@]21C [Tibolone] (64.009 µM),0.56
8,C[C@@H]1C(=O)O[C@H]2C[C@@]34[C@H]5C[C@@H](C(C)(C)C)[C@]36[C@@H](OC(=O)[C@@H]6O)O[C@@]4(C(=O)O5)[C@]21O [Ginkgolide a] (48.9705 µM),0.512
9,C[C@H]1COc2c(N3CCN(C)CC3)c(F)cc3c(=O)c(C(=O)O)cn1c23 [Levofloxacin HCl] (55.344 µM),0.471
10,CCCc1nc2c(C)cc(-c3nc4ccccc4n3C)cc2n1Cc1ccc(-c2ccccc2C(=O)O)cc1 [Telmisartan] (38.8627 µM),0.543
